The list is not random: actives were taken first. Their share in the collection is about 4.1%.
Shn3 inh set2: inhibitors of Schnurri-3 3'UTR reporter in osteoblasts; Clone20 osteoblast Shn3 3'UTR firefly luciferase, 24 h; inhibition, % at 12.5 µM; hit rate 0.52% among 360,000; AID 588674;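 active = mean inhibition of at least 75% with every replicate also reaching 75%; inconclusive = mean inhibition at least 75% but some replicate below; inactive = mean inhibition below 75%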
TROY signal inh: blocks TROY-dependent signaling in reporter cells; inhibition, % at 10 µM; hit rate 0.98% among 360,000; Q293 LMP1-TROYcd NF-kB luciferase reporter, 4 h;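 active = compounds whose plate-normalised and pattern-corrected inhibition of the luciferase reporter signal at the single screening dose is 50% or more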
MITF TRPM1 inh: inhibitors of MITF-driven TRPM1 promoter in melanoma cells; SK-MEL-5 TRPM1 promoter luciferase, 24 h; inhibition, % at 12.5 µM; hit rate 0.83% among 330,000; AID 488899;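 active = mean inhibition across replicates of 60% or more, whatever share of single replicates reaches that level; inconclusive = some that reach 60%, reason not given; inactive = mean inhibition across replicates below 60%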
LMP1 NFkB inh: Epstein-Barr LMP1 NF-kappaB reporter inhibition. inhibition, % at 12.5 µM. LMP1-induced NF-kappaB luciferase reporter cells, luminescence. hit rate 0.69% among 350,000; in the data active = inhibition above about 41%; inconclusive = no clear call, values can overlap the other calls
TWEAK Fn14 block: blocks TWEAK-Fn14 interaction in a reporter cell assay. TWEAK-stimulated Fn14 reporter cells, luciferase luminescence, 8 h. inhibition, % at 10 µM. hit rate 2% among 360,000; in the data active = inhibition above about 50%
Peg3 prom inh: reduces Peg3 promoter-driven luciferase expression in HeLa; inhibition, % at 20 µM; hit rate 1.7% among 360,000; HeLa PEG-Prom luciferase reporter, luminescence, overnight;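 active = inhibition of at least 50% at 20 µM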
Hits are given with their value; i = inactive; ? = inconclusive; nt = not tested or not shown.

SMILES	Shn3 inh set2	TROY signal inh	MITF TRPM1 inh	LMP1 NFkB inh	TWEAK Fn14 block	Peg3 prom inh
CCOC(=O)C1=C(C)NC(=O)NC1c1ccc(-c2ccccc2F)o1 (stereo not drawn)	i	54.4	i	i	i	i
O=C(Nc1cccc(Cl)c1)c1cccnn1	i	i	i	i	i	i
CC(CC(=O)N1CCN(c2cccc(Cl)c2)CC1)S(=O)(=O)c1ccc2c(c1)NC(=O)CO2 (stereo not drawn)	89	i	i	i	59	i
O=C(NCCO)c1cc2c([nH]c3ccccc32)c(-c2ccccc2)n1	i	i	i	i	i	i
CCc1nn(CC(=O)N2CCN(c3ccc(F)cc3)CC2)c(=O)c2cc3occc3n12	i	i	i	i	i	i
COc1ccccc1NC(=O)C1CCCN1C(=O)Nc1ccc(F)cc1 (stereo not drawn)	i	i	i	i	i	i
O=C(Cc1csc(Nc2nc(=S)[nH]c3ccccc23)n1)NCc1cccc(Cl)c1	i	i	i	i	i	i
Nc1ncnc2c1ncn2[C@@H]1O[C@H](CNC(=O)[C@@H](N)C2CCCCC2)[C@@H](O)[C@H]1O	i	i	i	i	i	i
O=C(COC(=O)c1ccc([N+](=O)[O-])o1)Nc1ccc(N2CCOCC2)cc1	i	i	i	i	i	i
COc1ccc(-c2cc3cc4c(cc3cn2)OCO4)cc1	i	i	i	i	54	i
NC(=O)c1nsc(C(=O)N(CC(=O)NC2CCCCC2)Cc2ccc(F)cc2)c1N	i	i	i	i	i	i
Cc1ccc(N2C(=O)CC(NNc3nc4ccccc4s3)C2=O)cc1 (stereo not drawn)	i	i	i	i	i	i
COc1ccc(C(=O)/C=C/c2ccccc2)c(O)c1	i	i	nt	i	i	i
COC1CCCN(Cc2cn(C)nc2-c2ccc(Oc3ccccc3)cc2)C1 (stereo not drawn)	i	i	i	i	i	i
Cc1cc(=O)n2c3ccccc3n(C)c2n1	i	i	i	i	i	i
Cc1cc(N2CCC(C(=O)NCC3CC3)CC2)nc(-c2ccccc2)n1	i	i	i	i	78	i
COc1cccc(CNC(=S)Nc2cc(OC)ccc2OC)c1	i	i	i	i	i	i
COc1ccc(OC)c(N=Nc2c(O)c3ccccc3[nH]c2=O)c1	i	i	i	i	i	70
CCn1c(=N)n(CC(=O)c2cccc([N+](=O)[O-])c2)c2ccccc21	i	i	i	i	i	i
N#CC(C#N)=C(Nc1ccccc1)c1ccccc1	i	i	i	i	i	i
CSC(=N/N=C(\N)c1cnccn1)SC	i	i	i	43	i	i
CCOc1ccccc1N1CCN(C(=O)c2ccc(Cl)c(S(=O)(=O)N3CCCCC3)c2)CC1	i	53	i	i	i	i
O=C(NNc1c2ccccc2nc2ccccc12)c1ccc(O)cc1O	i	i	i	i	i	i
COc1cccc2c1C(=O)c1c(O)c3c(c(O)c1C2=O)CC(O)(C(C)=O)CC3OC1CC(N(C)C)C(O)C(C)O1 (stereo not drawn)	94.3	61.5	79.2	93.4	98.4	98.0
CC(=O)Nc1cccc(NC(=O)c2cc(-c3cccnc3)nc3ccc(Br)cc23)c1	i	i	i	i	i	60.9
SMILES	Shn3 inh set2	TROY signal inh	MITF TRPM1 inh	LMP1 NFkB inh	TWEAK Fn14 block	Peg3 prom inh
CC1=CN2C(=N)/C(=C/c3ccco3)C(=O)N=C2S1	i	i	i	i	81	i
CCc1nnc(NC(=O)c2nc(S(=O)(=O)Cc3cccc(C)c3)ncc2Cl)s1	96.8	i	75.7	65.8	97.0	108.6
COc1cccc(N=c2oc3ccccc3cc2-c2nc3ccccc3[nH]2)c1	i	i	i	i	75	i
CCN1C(=O)/C(=C\c2nc3ccccc3c(=O)n2CC)c2ccccc21	i	i	i	i	i	i
COc1ccc(-c2ccc(SC)nn2)cc1	i	i	i	i	88	i
CCC(C)c1ccc(S(=O)(=O)N2CCN(C(C)C(=O)NC3CCCC3)CC2)cc1 (stereo not drawn)	i	i	nt	i	87	i
CC(C)OC(=O)N(C)C[C@@H]1OCc2cnnn2CCCC(=O)N([C@H](C)CO)C[C@@H]1C	i	i	nt	i	i	i
COC(=O)c1cc(S(=O)(=O)n2nc(C)c(Br)c2C)c(Cl)cc1Cl	i	i	i	i	i	87
COc1ccc(OC)c(CCNC(=O)c2cccc(NC3=NC4CS(=O)(=O)CC4S3)c2)c1 (stereo not drawn)	i	i	nt	i	i	i
O=C(COC(=O)c1ccccc1Br)NCC1CCCO1 (stereo not drawn)	i	i	i	i	i	i
Cc1cc(NC(=O)COc2ccccc2)ccc1Cl	i	i	i	i	i	i
NC(=O)c1ccccc1N/C=C/C(=O)c1cccs1	i	i	i	53	i	i
Oc1c(N=Nc2ccccn2)ccc2ccccc12	i	i	i	48	80	i
CCOC(=O)CCNC(=O)N1CCCC(CCC(=O)N(C)CCc2ccccn2)C1 (stereo not drawn)	i	i	i	i	i	i
COC(=O)C1=C(C)N(Cc2ccccc2)C(=NCc2cccc(Cl)c2)N[C@H]1c1cccc(F)c1	i	i	95	i	i	104
O=C(CNC(=O)c1ccccc1)N/N=C/c1cc(Br)ccc1O	?	i	i	i	i	i
C=CCn1c(C)cc(C(=O)COC(=O)c2ccc(N)c([N+](=O)[O-])c2)c1C	i	i	i	i	i	i
O=S(=O)(c1ccc(Cl)cc1)N1CCSC1c1ccco1 (stereo not drawn)	i	67	i	i	i	i
OC[C@@H]1CN(Cc2ccc(-c3ccccc3)cc2)C[C@H](n2cnc3c(NC4CCC4)ncnc32)O1	?	i	nt	nt	59	i
CCOC(=O)N1CCN(C(=O)C[C@@H]2C[C@@]3(C(=O)OCC)CCCC=C3N(Cc3ccc4c(c3)OCO4)C2=O)CC1	nt	i	nt	nt	i	nt
CCc1ccc2c(c1)C1(NN=C(c3cccc4ccccc34)S1)C(=O)N2 (stereo not drawn)	i	i	i	i	i	51
COCCNC(=O)C1(C)CCCN(CCSc2ccccc2)C1 (stereo not drawn)	i	i	nt	nt	i	i
COc1ccc(-c2cc(C(F)(F)F)c3c(N)c(C(=O)NCCSC)sc3n2)cc1	i	i	i	i	i	i
CCN(C(=O)COC(=O)c1ccc2c(c1)OCO2)c1ccc(F)cc1	i	i	i	i	i	i
CCOc1ccc(N(CC(=O)Nc2ccc(C)cc2)S(=O)(=O)c2c(C)noc2C)cc1	i	i	i	i	i	i
